In PubChem BioAssay one finds composite z-score and z-score data, which are given here for nine compounds.

A short description of assay [1]: small molecules captured by biotinylated probe aFSTL3 – biochemical, small-molecule microarray, fluorescence 635/667, stem cell growth factor project, primary screen (AID 1064).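 Also: measures binding of the biotinylated anti-FSTL3 antibody to printed compounds.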 Conditions: higher = more signal.
Assay [2] can be described thus: binders from COS7 lysate, DM2A8 probe, primary screen, torsin A project, cell lysate, small-molecule microarray, fluorescence 635/667 (AID 1065). Conditions: higher = more signal, COS7 lysate expressing mutant human TOR1A.
Assay [3] is described as follows: small molecules captured by biotinylated probe aFGF2 – biochemical, small-molecule microarray, fluorescence 635/667, stem cell growth factor project, primary screen (AID 1067).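 Also: measures binding of biotinylated aFGF2 protein to printed compounds on slides; z-score merges feature fluorescence and signal-to-noise across triplicate slides.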 Conditions: higher = more signal.
Assay [4] can be described thus: small molecules captured by biotinylated probe aFGF10 – biochemical, small-molecule microarray, fluorescence 635/667, stem cell growth factor project, primary screen (AID 1071).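 Also: score merges 667 nm spot intensity and signal to noise from triplicate slides.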 Conditions: higher = more signal.
The target of assay [5] is Neurogenic locus notch homolog protein 2 (Homo sapiens) (UniProt Q04721). Kind of assay: small molecules binding Notch2 protein – biochemical, small-molecule microarray, 635 nm fluorescence, stem cell growth factors, primary screen (AID 1073). The settings on record: higher = more signal.
Chain of Neurogenic locus notch homolog protein 2 (Homo sapiens) (Q04721 whole entry, looked up, canonical isoform): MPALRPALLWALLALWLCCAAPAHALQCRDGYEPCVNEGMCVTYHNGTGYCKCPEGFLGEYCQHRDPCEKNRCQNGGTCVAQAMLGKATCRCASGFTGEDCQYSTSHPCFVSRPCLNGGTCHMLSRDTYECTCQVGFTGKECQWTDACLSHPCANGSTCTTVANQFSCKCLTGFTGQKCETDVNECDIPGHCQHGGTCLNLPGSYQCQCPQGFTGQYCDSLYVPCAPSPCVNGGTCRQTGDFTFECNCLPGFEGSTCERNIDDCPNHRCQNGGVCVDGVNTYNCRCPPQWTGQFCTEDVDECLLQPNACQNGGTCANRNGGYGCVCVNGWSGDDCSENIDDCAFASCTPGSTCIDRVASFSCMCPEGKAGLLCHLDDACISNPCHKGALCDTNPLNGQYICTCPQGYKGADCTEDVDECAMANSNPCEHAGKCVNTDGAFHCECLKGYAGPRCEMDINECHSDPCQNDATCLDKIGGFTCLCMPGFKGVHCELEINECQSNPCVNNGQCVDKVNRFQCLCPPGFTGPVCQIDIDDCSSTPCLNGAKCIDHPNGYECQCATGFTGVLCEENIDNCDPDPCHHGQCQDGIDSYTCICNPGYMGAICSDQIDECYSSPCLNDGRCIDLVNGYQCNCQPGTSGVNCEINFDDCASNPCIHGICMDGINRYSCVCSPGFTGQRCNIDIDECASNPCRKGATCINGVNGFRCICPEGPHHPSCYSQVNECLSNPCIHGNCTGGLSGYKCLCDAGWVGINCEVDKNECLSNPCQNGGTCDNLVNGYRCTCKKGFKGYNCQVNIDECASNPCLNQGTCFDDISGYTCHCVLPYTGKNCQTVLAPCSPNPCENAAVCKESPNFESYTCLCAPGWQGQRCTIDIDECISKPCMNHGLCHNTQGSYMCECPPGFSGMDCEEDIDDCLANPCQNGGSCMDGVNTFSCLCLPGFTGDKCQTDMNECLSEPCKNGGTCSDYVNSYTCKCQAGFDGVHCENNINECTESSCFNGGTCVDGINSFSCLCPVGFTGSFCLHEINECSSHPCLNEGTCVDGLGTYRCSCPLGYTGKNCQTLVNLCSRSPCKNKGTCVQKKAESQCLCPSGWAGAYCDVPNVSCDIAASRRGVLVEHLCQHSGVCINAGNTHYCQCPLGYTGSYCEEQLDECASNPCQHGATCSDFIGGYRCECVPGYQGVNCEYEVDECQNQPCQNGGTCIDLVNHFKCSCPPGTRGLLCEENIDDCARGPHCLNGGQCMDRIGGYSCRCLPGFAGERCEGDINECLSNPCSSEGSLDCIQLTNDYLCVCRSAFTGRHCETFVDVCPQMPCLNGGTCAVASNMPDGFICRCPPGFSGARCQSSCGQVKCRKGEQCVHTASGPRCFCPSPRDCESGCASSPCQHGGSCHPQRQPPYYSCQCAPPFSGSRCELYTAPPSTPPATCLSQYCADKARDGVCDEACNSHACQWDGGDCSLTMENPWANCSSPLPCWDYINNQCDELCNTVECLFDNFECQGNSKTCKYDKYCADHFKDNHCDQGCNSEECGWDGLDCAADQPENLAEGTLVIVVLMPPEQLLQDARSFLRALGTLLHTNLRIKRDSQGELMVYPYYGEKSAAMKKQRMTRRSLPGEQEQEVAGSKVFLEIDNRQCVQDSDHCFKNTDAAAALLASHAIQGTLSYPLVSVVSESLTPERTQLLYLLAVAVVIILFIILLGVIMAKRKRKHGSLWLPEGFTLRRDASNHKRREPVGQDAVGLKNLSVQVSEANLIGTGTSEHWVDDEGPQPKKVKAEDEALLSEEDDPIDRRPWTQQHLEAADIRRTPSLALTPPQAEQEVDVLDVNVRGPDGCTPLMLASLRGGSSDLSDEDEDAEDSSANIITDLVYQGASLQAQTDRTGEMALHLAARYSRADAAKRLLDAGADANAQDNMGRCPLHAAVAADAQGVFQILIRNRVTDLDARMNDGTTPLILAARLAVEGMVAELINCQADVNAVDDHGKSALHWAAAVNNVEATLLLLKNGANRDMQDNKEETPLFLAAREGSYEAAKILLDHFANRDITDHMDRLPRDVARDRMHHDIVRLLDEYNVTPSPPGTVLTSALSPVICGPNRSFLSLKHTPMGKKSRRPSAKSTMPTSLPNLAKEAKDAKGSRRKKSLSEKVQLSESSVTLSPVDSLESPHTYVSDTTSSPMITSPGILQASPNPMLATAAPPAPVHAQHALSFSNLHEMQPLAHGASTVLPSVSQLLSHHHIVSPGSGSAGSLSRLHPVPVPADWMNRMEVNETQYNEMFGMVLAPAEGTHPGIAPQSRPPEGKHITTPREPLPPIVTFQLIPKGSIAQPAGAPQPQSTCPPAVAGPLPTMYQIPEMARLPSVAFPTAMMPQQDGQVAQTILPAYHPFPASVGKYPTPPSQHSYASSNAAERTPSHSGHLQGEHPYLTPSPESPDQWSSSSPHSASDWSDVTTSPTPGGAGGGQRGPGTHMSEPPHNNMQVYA
The target of assay [6] is Pro-neuregulin-1, membrane-bound isoform (Homo sapiens) (UniProt Q02297). The assay can be described thus: small molecules binding neuregulin-1 protein – biochemical, small-molecule microarray, fluorescence 635/667, psychiatric disease protein project, primary screen (AID 1075).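 Also: score combines 667 nm spot fluorescence with signal to noise.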 Conditions: NRG1 binding, 635 nm fluorescence, higher = more signal.
Assay [7] has as its system Neuregulin-1 EGF-like domain. Kind of assay: small molecules binding NRG1 EGF domain – biochemical, small-molecule microarray, 635 nm fluorescence, primary screen (AID 1081).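 Also: binding of the protein to compounds printed on small-molecule microarray slides.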 The settings on record: higher = more signal.
A short description of assay [8]: FRG1 expression reporter modulators in myotubes – cell-based, C2C12 myotubes, firefly/Renilla luciferase, luminescence, FRG1 inhibition for FSHD, primary screen (AID 1084). The settings on record: FRG1 promoter luciferase, higher = more signal, called active from +8 up or from −8 down.
The nature of assay [9]: small molecules captured by biotinylated probe aFST – biochemical, small-molecule microarray, fluorescence 635/667, stem cell growth factor project, primary screen (AID 1086).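 Also: score merges 667 nm fluorescence with signal-to-noise of each printed compound spot.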 The settings on record: higher = more signal.
The nature of assay [10]: binders of probe aHhip on microarray, primary screen, stem cell growth factor project, biochemical, small-molecule microarray, fluorescence 635/667 (AID 1087).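 Also: score merges spot fluorescence at 667nm with spot signal to noise ratio.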 Conditions: higher = more signal.
Assay [11] has as its system PRMT1 (protein arginine N-methyltransferase 1). Kind of assay: small molecules binding arginine methyltransferase PRMT1 – biochemical, small-molecule microarray, 635 nm fluorescence, primary screen (AID 1088).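 Also: binding of Prmt1 protein to compounds spotted on small-molecule microarray slides.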 Conditions: higher = more signal.
Assay [12] in a line: growth effects on S. cerevisiae YJM789 – YJM789 clinical isolate, OD600, 24 h, basal, primary screen (AID 1089).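 Also: growth of clinical yeast isolate S. cerevisiae YJM 789 seeded 1000 cells per well; test concentration not given here.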 Conditions: higher = more signal, called active from +8 up or from −8 down.
The nature of assay [13]: S. pombe growth modifiers, basal conditions – strain 972, OD600, 24 h, no modulator, primary screen (AID 1090).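 Also: basal condition with compound alone and no growth modifier present; test concentration not given here.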 The settings on record: S. pombe 972 growth, higher = more signal, called active from +8 up or from −8 down.
Assay [14] is described as follows: budding yeast growth modifiers under rapamycin – strain BY4716, OD600, 96 h, primary screen (AID 1091). Also: test concentration not given here. The settings on record: S. cerevisiae BY4716 + rapamycin, higher = more signal, called active from +8 up or from −8 down.
In assay [15] the target is Torsin-1A-interacting protein 2 (Homo sapiens) (UniProt Q8NFQ8). The assay can be described thus: small molecules binding lysate-expressed LULL1 – cell lysate, human LULL1 lysate, 635/667 nm fluorescence, primary screen (AID 1092).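 Also: probe is lysate of COS7 cells overexpressing human LULL1; score merges per-feature 667 nm fluorescence with signal-to-noise.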 The settings on record: small-molecule microarray, hLULL1 lysate binding, 635 nm fluorescence; higher = more signal.
A short description of assay [16]: optical density change of DRC41 E. coli – strain DRC41, OD650, 24 h, E. coli filamentation project, primary screen (AID 1093).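 Also: MC1000 strain lacking acrAB efflux and sulA so SOS filamentation is blocked; test concentration not given here.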 The settings on record: E. coli DRC41 growth, higher = more signal, called active from +8 up or from −8 down.
Assay [17] is described as follows: probe aLefty2 binding to arrayed compounds – biochemical, biotinylated probe, 635/667 nm fluorescence, primary screen (AID 1094).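 Also: score merges spot fluorescence near 667 nm with spot signal-to-noise ratio.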 The settings on record: small-molecule microarray, higher = more signal.
In assay [18] the test system is Noggin (protein binding on small-molecule microarray). Kind of assay: small molecules binding Noggin protein – biochemical, 635/667 nm fluorescence, primary screen (AID 1095).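 Also: score merges 667 nm feature fluorescence with signal to noise over triplicate slides.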 Conditions: 635 nm fluorescence, higher = more signal.
The target in assay [19] is Neurogenic locus notch homolog protein 3 (Homo sapiens) (UniProt Q9UM47). Kind of assay: small molecules binding NOTCH3 protein – biochemical, 635/667 nm fluorescence, primary screen (AID 1096). The settings on record: small-molecule microarray, 635 nm fluorescence, higher = more signal.
Chain of Neurogenic locus notch homolog protein 3 (Homo sapiens) (Q9UM47 whole entry, looked up): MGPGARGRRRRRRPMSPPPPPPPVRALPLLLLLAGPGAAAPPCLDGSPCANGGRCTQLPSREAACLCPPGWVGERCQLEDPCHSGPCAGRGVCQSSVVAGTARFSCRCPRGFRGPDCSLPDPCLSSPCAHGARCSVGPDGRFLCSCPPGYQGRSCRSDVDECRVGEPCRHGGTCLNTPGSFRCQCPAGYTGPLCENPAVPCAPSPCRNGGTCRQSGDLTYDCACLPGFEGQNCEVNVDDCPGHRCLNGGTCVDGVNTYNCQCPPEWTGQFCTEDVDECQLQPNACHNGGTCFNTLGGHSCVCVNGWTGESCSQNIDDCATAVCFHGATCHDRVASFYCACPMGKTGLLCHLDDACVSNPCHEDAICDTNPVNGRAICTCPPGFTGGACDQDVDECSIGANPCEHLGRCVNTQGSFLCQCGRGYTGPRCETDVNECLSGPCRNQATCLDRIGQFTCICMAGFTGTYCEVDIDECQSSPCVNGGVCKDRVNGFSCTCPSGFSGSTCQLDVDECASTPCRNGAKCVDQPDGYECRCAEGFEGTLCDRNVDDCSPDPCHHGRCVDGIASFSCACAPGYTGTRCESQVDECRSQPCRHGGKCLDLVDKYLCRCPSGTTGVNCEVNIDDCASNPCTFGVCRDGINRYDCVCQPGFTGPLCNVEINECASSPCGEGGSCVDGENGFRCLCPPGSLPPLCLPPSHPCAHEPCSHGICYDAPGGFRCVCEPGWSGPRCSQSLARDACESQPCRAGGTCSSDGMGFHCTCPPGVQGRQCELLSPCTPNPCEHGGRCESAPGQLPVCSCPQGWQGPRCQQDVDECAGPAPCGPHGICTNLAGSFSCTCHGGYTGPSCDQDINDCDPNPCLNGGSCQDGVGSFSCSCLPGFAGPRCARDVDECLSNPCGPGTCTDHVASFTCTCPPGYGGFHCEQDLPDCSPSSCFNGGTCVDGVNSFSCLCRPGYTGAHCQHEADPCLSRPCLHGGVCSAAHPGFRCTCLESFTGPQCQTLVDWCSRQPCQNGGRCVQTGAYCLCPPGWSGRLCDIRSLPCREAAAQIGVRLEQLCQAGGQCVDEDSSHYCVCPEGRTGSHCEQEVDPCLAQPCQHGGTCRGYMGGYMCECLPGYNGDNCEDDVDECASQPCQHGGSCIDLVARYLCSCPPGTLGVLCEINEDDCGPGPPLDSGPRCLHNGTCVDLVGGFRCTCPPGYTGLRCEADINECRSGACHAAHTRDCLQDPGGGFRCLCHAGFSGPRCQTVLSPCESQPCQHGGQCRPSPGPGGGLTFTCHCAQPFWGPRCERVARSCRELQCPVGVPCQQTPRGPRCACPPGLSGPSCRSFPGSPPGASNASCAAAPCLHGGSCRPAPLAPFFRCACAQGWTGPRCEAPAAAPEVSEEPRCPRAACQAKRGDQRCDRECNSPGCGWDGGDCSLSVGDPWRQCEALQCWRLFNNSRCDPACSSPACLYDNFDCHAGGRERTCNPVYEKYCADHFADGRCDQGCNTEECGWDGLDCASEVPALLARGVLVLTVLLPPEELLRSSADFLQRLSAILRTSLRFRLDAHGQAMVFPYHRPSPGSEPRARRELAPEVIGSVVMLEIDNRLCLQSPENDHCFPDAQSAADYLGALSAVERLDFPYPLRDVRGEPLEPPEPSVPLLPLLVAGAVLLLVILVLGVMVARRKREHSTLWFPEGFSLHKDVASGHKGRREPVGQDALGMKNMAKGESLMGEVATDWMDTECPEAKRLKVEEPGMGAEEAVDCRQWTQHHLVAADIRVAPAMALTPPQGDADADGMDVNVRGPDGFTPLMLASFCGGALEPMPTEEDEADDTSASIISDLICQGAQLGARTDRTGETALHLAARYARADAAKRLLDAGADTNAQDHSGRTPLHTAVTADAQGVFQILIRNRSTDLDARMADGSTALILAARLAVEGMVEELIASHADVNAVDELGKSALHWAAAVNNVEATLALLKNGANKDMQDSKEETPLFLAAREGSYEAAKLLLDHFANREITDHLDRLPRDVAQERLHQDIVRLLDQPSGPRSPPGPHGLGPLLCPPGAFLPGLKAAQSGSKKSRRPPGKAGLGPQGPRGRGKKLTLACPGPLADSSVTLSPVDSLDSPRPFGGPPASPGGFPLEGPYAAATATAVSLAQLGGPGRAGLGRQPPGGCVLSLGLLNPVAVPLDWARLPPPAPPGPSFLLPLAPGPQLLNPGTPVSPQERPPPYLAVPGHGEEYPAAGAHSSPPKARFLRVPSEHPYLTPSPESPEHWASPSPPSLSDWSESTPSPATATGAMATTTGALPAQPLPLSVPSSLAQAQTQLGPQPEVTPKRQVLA
A short description of assay [20]: probe aEGFR binding to arrayed compounds – biochemical, biotinylated probe, 635/667 nm fluorescence, primary screen (AID 1097).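 Also: probe is a biotinylated anti-EGFR antibody binding compounds printed on slides; score combines fluorescence near 667 nm and signal to noise of each spot.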 Conditions: small-molecule microarray, higher = more signal.

Active and inactive are the calls of the source.

For `[N-]=[N+]=NCc1ccccc1[C@@H]1OC(c2ccc(OCCCO)cc2)=N[C@]1(Cc1ccccc1N=[N+]=[N-])C(=O)NCCN1CCOCC1`, the composite z-score in [1] is -0.0579; in [2], 0.909; in assay [3], 0.088; in [4], 0.828; in assay [5], 1.56; in assay [6], 1.19. Besides, the composite z-score in assay [7] is 1.25; in assay [9] it was 1.11; in [10], -0.213; in assay [11], 1.55; in assay [15], 3.26; in [17], 0.0814. Further, the composite z-score in [18] was found to be 1.6; in assay [19] it was 1.05; in [20] it was 0.0809. Besides, the z-score in assay [8] was 0.982 (inactive); in assay [12], -0.563 (inactive); in assay [13] it was -4.92 (inactive); in [14], -0.889 (inactive); in [16], 0.118 (inactive).

For the compound `CC(C)N1CC=CC23O[C@@H]4/C=C\CCCOC(=O)C4[C@H]2C(=O)N(CCCCCCO)[C@@H]3C1=O` (stereo not given in full), the composite z-score is 0.59 in assay [1]; 0.525 in assay [2]; -0.0924 in assay [3]; 0.716 in [4]; -0.602 in [5]; 2.01 in [6]. Also, the composite z-score was 1.03 in [7]; -0.302 in assay [9]; 0.139 in assay [10]; 0.529 in assay [11]; 3.18 in assay [15]; -0.121 in assay [17]. For the same compound, the composite z-score in assay [18] was -1.26; in assay [19] it was -0.112; in assay [20] it was -0.152. Further, the z-score in assay [8] was 0.163 (inactive); in [12], 0.226 (inactive); in assay [13] it was -2.03 (inactive); in assay [14] it was -0.331 (inactive); in [16] it was 2 (inactive).

Take `O=C(O)[C@@H]1C[C@@H]2C(=O)N3CCC[C@H]3C(=O)N2[C@@H]1c1cccc(OCCO)c1`: the composite z-score came out at 3.06 in assay [1]; 2.45 in assay [2]; 0.588 in [3]; 0.648 in assay [4]; 1.7 in [5]; 2.68 in assay [6]. For the same compound, the composite z-score in assay [7] was 1.49; in [9], 3.21; in [10] it was 1.1; in assay [11], 1.53; in assay [15], 4.25; in assay [17] it was 1.49. In addition, the figures for the composite z-score in assay [18], in [19] and in assay [20] were 1.95, 1.07 and 1.27, respectively. The z-score is 1.39 (inactive) in assay [8]; -0.386 (inactive) in assay [12]; -1.98 (inactive) in assay [13]; -0.533 (inactive) in assay [14]; 1.14 (inactive) in assay [16].

Consider `COc1ccc(C(O)C2C=CC3C(=O)N(c4ccccc4)C(=O)C3N2Nc2ccccc2)cc1` (stereo not given), for which the composite z-score in assay [1] was -0.0234; in assay [2], 0.316; in assay [3], 0.142; in assay [4], 0.979; in assay [5] it was 1.66; in assay [6], 1.93. Besides, the composite z-score turned out to be 1.31 in assay [7]; 0.531 in assay [9]; 0.289 in assay [10]; 1.53 in assay [11]; 3.6 in [15]; 0.191 in assay [17]. In addition, the results for the composite z-score in [18], in [19] and in [20] were 0.505, 1.05 and -0.0382, respectively. The z-score in assay [8] is -1.07 (inactive); in assay [12], 0.219 (inactive); in assay [13], -0.24 (inactive); in [14], 0.211 (inactive); in [16], -0.701 (inactive).

Take `O=C1C[C@@](C(=O)NCC(F)(F)F)(c2ccc([N+](=O)[O-])cc2)[C@@H](c2ccc(CO)cc2)N1CC12CC3CC(CC(C3)C1)C2`: the composite z-score in assay [1] is 0.213; in assay [2] it was 0.244; in [3] it was 0.134; in [4] it was 1.15; in [5] it was 1.19; in assay [6], 0.812. The composite z-score is 1.32 in assay [7]; 0.724 in [9]; 0.914 in assay [10]; 1.55 in assay [11]; 2.05 in [15]; 0.426 in assay [17]. Also, the results for the composite z-score in assay [18], in assay [19] and in [20] were 1.26, 0.614 and 0.751, respectively. In addition, the z-score in assay [8] was -2.42 (inactive); in assay [12], 0.263 (inactive); in assay [13] it was -1.03 (inactive); in assay [14] it was 1.77 (inactive); in assay [16] it was -0.49 (inactive).

In the case of `O=C1O[C@H](c2ccccc2)[C@H](c2ccccc2)N2[C@H]1[C@@H](C(=O)N1CCCCCCC1)[C@]1(C(=O)Nc3ccc(C#CC4(O)CCCCCC4)cc31)[C@H]2c1ccc(O)cc1`, the composite z-score in [1] was 3.63; in assay [2], 1.42; in assay [3], 0.807; in assay [4], 0.822; in assay [5], 1.36; in assay [6], 1.36. The composite z-score in assay [7] came out at 1.2; in assay [9], 2.97; in assay [10], 0.697; in assay [11], 1.54; in [15], 3.97; in assay [17], 1.65. In addition, the values for the composite z-score in assay [18], in [19] and in assay [20] were 1.78, 1.06 and 1.35, respectively. Also, the z-score in assay [8] was -2.46 (inactive); in assay [12], 0.666 (inactive); in assay [13] it was 0.73 (inactive); in [14], 1.19 (inactive); in assay [16] it was 0.408 (inactive).

For `O=c1cccc(-c2ccco2)o1`, the composite z-score in assay [1] was -0.539; in assay [2], 0.336; in assay [3] it was -0.132; in [4], 0.694; in assay [5], 0.386; in assay [6] it was 0.904. Besides, the composite z-score in assay [7] is 0.498; in [9] it was 0.0153; in assay [10], -0.0994; in assay [11], 1.29; in assay [15], 0.108; in assay [17], -0.0963. Moreover, the values for the composite z-score in assay [18], in [19] and in assay [20] were 1.32, 0.832 and 0.0023, respectively. Also, the z-score was 0.557 (inactive) in assay [8]; -0.445 (inactive) in [12]; -0.311 (inactive) in assay [13]; 0.167 (inactive) in assay [14]; -0.696 (inactive) in [16].

For the compound `C=CCC(OC(C)=O)[C@@H]1[C@@H](N(Cc2cccc3ccccc23)C(=O)c2cccc3ccccc23)c2cc(OCCCO)ccc2N1C(=O)c1ccc2ccccc2c1` (stereo not given in full), the composite z-score was -0.232 in [1]; -0.124 in assay [2]; 0.365 in [3]; 0.0197 in [4]; -0.833 in [5]; -0.247 in assay [6]. The composite z-score in [7] is -0.313; in assay [9], 0.268; in [10], -0.132; in assay [11], 0.692; in assay [15], 1.65; in assay [17] it was -0.156. Further, the composite z-score in assay [18] was 0.345; in [19], -0.0325; in [20] it was -0.0967. The z-score is -2.36 (inactive) in assay [8]; -0.55 (inactive) in [12]; 0.672 (inactive) in assay [13]; -1.35 (inactive) in assay [14]; 0.195 (inactive) in [16].

In the case of `C=C(C)C1CCC(C(O)C2C=CC3C(=O)N(C)C(=O)C3N2Nc2cc(OC)c(OC)c(OC)c2)CC1` (stereo not given), the composite z-score came to 0.735 in [1]; 0.287 in assay [2]; 0.115 in assay [3]; 0.334 in assay [4]; 1.57 in [5]; 1.97 in assay [6]. Moreover, the composite z-score in assay [7] was 1.29; in [9], 1.07; in assay [10] it was -0.0296; in assay [11] it was 1.51; in assay [15] it was 3.28; in [17] it was 0.0361. For the same compound, the composite z-score in [18] turned out to be 0.205; in assay [19], 1.02; in assay [20], 0.0763. In addition, the z-score in assay [8] is 1.12 (inactive); in [12], 0.367 (inactive); in [13] it was 0.458 (inactive); in assay [14], 0.0769 (inactive); in [16], -1.37 (inactive).
